Measured values as given in PubChem BioAssay (NCATS).
The source made the active and inactive calls. The call rests on the fitted dose curve; in most records, active means well fitted curve in the direction sought with a large enough effect; inconclusive means small, poorly fitted or top-dose-only effect, or another doubt; inactive means no such curve, though single readings can be large; an effect the other way counts as inactive or inconclusive.

Target: Alpha-galactosidase A (Homo sapiens) (UniProt P06280)
Sequence (P06280 whole entry, looked up): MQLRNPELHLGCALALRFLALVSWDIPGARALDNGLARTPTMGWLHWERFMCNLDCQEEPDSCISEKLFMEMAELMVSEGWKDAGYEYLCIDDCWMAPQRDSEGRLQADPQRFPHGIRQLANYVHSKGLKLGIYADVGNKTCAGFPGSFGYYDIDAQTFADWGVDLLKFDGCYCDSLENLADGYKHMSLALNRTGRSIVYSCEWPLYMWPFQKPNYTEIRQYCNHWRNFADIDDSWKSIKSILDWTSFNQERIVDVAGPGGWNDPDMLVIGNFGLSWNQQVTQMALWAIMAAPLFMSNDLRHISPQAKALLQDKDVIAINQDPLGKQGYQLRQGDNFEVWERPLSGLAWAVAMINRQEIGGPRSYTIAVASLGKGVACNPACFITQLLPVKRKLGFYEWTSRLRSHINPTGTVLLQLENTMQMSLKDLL
Test: Counterscreen for Glucocerebrosidase Inhibitors: qHTS Assay for Human alpha-Galactosidase at pH 4.5 (AID 992)
Settings: purified enzyme, fluorogenic substrate; series mostly up to 76.9 µM
In short: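 Fluorogenic 4-MU alpha-D-galactoside (80 uM) hydrolysis, 2 nM enzyme, pH 4.5 citrate buffer + 0.005% Tween-20; 20 min RT; NaOH/glycine pH 10 stop; Ex365/Em440. Compounds titrated 0.7 nM–77 uM; Hill-equation AC50.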

SMILES	outcome
COCC(=O)O[C@]1(CCN(C)CCCc2nc3ccccc3[nH]2)CCc2cc(F)ccc2[C@@H]1C(C)C	inactive
CCNC(=O)N1CCN(CCCC(c2ccc(F)cc2)c2ccc(F)cc2)CC1	inactive
CCCN(CCC)CCc1cccc2c1CC(=O)N2	inactive
CN(C)C(=O)Oc1ccc[n+](C)c1	inactive
CNCCCN1c2ccccc2CCc2ccccc21	inactive
CCC(=O)c1ccc2c(c1)N(CCCN(C)C)c1ccccc1S2	inactive
Cc1nc2sccn2c(=O)c1CCN1CCC(=C(c2ccc(F)cc2)c2ccc(F)cc2)CC1	inactive
NCCCNCCSP(=O)(O)O	inactive
CN(C)CCCN1c2ccccc2Sc2ccccc21	inactive
C[N+](C)(C)CCCCCCCCCC[N+](C)(C)C	inactive
Cc1ccc(Cl)c(Nc2ccccc2C(=O)O)c1Cl	inactive
C[N+](C)(C)CCOC(N)=O	inactive
Brc1c(NC2=NCCN2)ccc2nccnc12	inactive
CC(C)[N+](C)(CCOC(=O)C1c2ccccc2Oc2ccccc21)C(C)C	inactive
CN(C)CC/C=C1\c2ccccc2COc2ccccc21	inactive
CCO/C([O-])=N/c1c[n+](N2CCOCC2)no1	inactive

SMILES	outcome
C[C@H](CS)C(=O)N1CCC[C@H]1C(=O)O	inactive
Cc1scc2c1N(C(=O)CN1CCN(C)CC1)c1ccccc1NC2=O	inactive
O=C(CCCN1CCC(O)(c2cccc(C(F)(F)F)c2)CC1)c1ccc(F)cc1	inactive
CC1=NS(=O)(=O)c2cc(Cl)ccc2N1	inactive
O=C1CC2(CCCC2)CC(=O)N1CCCCN1CCN(c2ncccn2)CC1	inactive
CN(C)CCCN1c2ccccc2Sc2ccc(C(F)(F)F)cc21	inactive
CC(=O)Nc1nnc(S(N)(=O)=O)s1	inactive
O=C(O)CN(CCN(CC(=O)O)CC(=O)O)CCN(CC(=O)O)CC(=O)O	inactive
CSc1ccc(C(=O)c2[nH]c(=O)[nH]c2C)cc1	inactive
C(=C\c1ccccc1)/CN1CCN(C(c2ccccc2)c2ccccc2)CC1	inactive
CC(=O)Oc1cc(C(C)C)c(OCCN(C)C)cc1C	inactive
C[C@]12CCC(=O)C=C1CC[C@@H]1[C@@H]2CC[C@@]2(C)[C@H]1CC[C@]2(O)C(=O)CO	inactive
CCc1cccc(N(C)C(N)=Nc2cccc3ccccc23)c1	inactive
CCCC(C(=O)OCCN(CC)CC)(c1ccccc1)c1ccccc1	inactive
c1cc(CN2CCCCC2)cc(OCCCNc2nc3ccccc3s2)c1	inactive
CN(C)C(=O)Oc1cccc([N+](C)(C)C)c1	inactive

Target: alpha-glucosidase (Oryza sativa, rice) (UniProt Q653V4)
Test: Counterscreen for Glucocerebrosidase Inhibitors: qHTS Assay for Rice alpha-Glucosidase at pH 5.0 (AID 997)
Settings: rice alpha-glucosidase enzyme activity; series mostly up to 76.9 µM
In short: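 Endpoint fluorogenic assay at pH 5.0: compounds (0.7 nM to 77 uM) titrated against 4 nM rice enzyme and 400 uM 4-MU-alpha-glucoside for 20 min at room temperature; NaOH/glycine stop, read ex 365/em 440 nm, Hill-fitted AC50.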

SMILES	outcome
COCC(=O)O[C@]1(CCN(C)CCCc2nc3ccccc3[nH]2)CCc2cc(F)ccc2[C@@H]1C(C)C	inactive
CCNC(=O)N1CCN(CCCC(c2ccc(F)cc2)c2ccc(F)cc2)CC1	inactive
CCCN(CCC)CCc1cccc2c1CC(=O)N2	inactive
CN(C)C(=O)Oc1ccc[n+](C)c1	inactive
CNCCCN1c2ccccc2CCc2ccccc21	inactive
CCC(=O)c1ccc2c(c1)N(CCCN(C)C)c1ccccc1S2	inactive
Cc1nc2sccn2c(=O)c1CCN1CCC(=C(c2ccc(F)cc2)c2ccc(F)cc2)CC1	inactive
NCCCNCCSP(=O)(O)O	inactive
CN(C)CCCN1c2ccccc2Sc2ccccc21	inactive
C[N+](C)(C)CCCCCCCCCC[N+](C)(C)C	inactive
Cc1ccc(Cl)c(Nc2ccccc2C(=O)O)c1Cl	inactive
C[N+](C)(C)CCOC(N)=O	inactive
Brc1c(NC2=NCCN2)ccc2nccnc12	inactive
O=C1NCN(c2ccccc2)C12CCN(CCCC(c1ccc(F)cc1)c1ccc(F)cc1)CC2	inactive
CC(C)[N+](C)(CCOC(=O)C1c2ccccc2Oc2ccccc21)C(C)C	inactive
C[C@]12C=CC(=O)C=C1CC[C@H]1[C@@H]3C[C@@H](O)[C@](O)(C(=O)CO)[C@@]3(C)C[C@H](O)[C@@]12F	inactive
CN(C)CC/C=C1\c2ccccc2COc2ccccc21	inactive

SMILES	outcome
CCO/C([O-])=N/c1c[n+](N2CCOCC2)no1	inactive
C[C@H](CS)C(=O)N1CCC[C@H]1C(=O)O	inactive
Cc1scc2c1N(C(=O)CN1CCN(C)CC1)c1ccccc1NC2=O	inactive
O=C(CCCN1CCC(O)(c2cccc(C(F)(F)F)c2)CC1)c1ccc(F)cc1	inactive
CC1=NS(=O)(=O)c2cc(Cl)ccc2N1	inactive
O=C1CC2(CCCC2)CC(=O)N1CCCCN1CCN(c2ncccn2)CC1	inactive
CN(C)CCCN1c2ccccc2Sc2ccc(C(F)(F)F)cc21	inactive
CC(=O)Nc1nnc(S(N)(=O)=O)s1	inactive
O=C(O)CN(CCN(CC(=O)O)CC(=O)O)CCN(CC(=O)O)CC(=O)O	inactive
CSc1ccc(C(=O)c2[nH]c(=O)[nH]c2C)cc1	inactive
C(=C\c1ccccc1)/CN1CCN(C(c2ccccc2)c2ccccc2)CC1	inactive
CC(=O)Oc1cc(C(C)C)c(OCCN(C)C)cc1C	inactive
C[C@]12CCC(=O)C=C1CC[C@@H]1[C@@H]2CC[C@@]2(C)[C@H]1CC[C@]2(O)C(=O)CO	inactive
CCc1cccc(N(C)C(N)=Nc2cccc3ccccc23)c1	inactive
CCCC(C(=O)OCCN(CC)CC)(c1ccccc1)c1ccccc1	inactive
c1cc(CN2CCCCC2)cc(OCCCNc2nc3ccccc3s2)c1	inactive
CN(C)C(=O)Oc1cccc([N+](C)(C)C)c1	inactive
